# Screening results as filed in PubChem.
# ALDH1A1 inh: blocks purified human ALDH1A1 activity. P00352. Purified ALDH1A1, NADH fluorescence, propionaldehyde substrate. Potency, µM (series often up to 75.3 µM), for the others: at the highest dose activity, negative = inhibition, usual class: inhibitors. 220,000 tested, 7.3% active;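 further: potency means the concentration at half of the fitted maximal effect; plate controls were no enzyme wells and a reference inhibitor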
# Target sequence (P00352 whole entry, looked up): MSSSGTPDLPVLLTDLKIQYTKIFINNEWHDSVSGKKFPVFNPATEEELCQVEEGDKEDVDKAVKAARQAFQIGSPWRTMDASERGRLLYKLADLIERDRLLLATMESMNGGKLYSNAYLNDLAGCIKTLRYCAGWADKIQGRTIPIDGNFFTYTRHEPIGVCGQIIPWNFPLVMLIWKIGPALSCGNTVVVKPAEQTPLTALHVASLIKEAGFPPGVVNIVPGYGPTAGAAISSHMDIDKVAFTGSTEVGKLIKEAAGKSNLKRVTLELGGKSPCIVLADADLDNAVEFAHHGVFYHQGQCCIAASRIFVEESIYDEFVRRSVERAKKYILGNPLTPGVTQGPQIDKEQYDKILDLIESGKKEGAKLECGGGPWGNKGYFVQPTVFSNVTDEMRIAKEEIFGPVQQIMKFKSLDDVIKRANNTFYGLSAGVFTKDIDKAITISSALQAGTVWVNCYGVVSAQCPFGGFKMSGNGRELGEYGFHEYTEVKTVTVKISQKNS
# PNC assembly inh: perinucleolar compartment assembly inhibition. PC3M PTB-GFP, PNC prevalence imaging, 16 h; active compounds read low. activity change (PNC), negative = inhibition, % at 10 µM. 140,000 tested, 3.1% active;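 active means readout at or below -70, meaning at least 70% loss of cells showing the perinucleolar compartment, a nuclear body marking cancer cells; inconclusive means readout between -30 and a set limit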;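 further: plate controls were DMSO wells for no effect and camptothecin positive control wells for full effect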
#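 Compounds are pinned in duplicate onto adhered PC3M cells stably expressing GFP-tagged PTB and incubated 16 h at 37 C. Cells are then fixed, nuclei stained with Hoechst, and PNC-positive cells counted.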
# HPGD inh: inhibitors of human 15-hydroxyprostaglandin dehydrogenase (HPGD); P15428; purified HPGD, NADH fluorescence kinetic, PGE2 substrate; Potency, µM, inactives show top-dose activity change, negative = inhibition, most hits filed as inhibitors; 150,000 tested, 4.3% active; AID 894; further: potency means the concentration at half of the fitted maximal effect
#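 NADH formation kinetics: reaction with 30 uM PGE2 and 1 mM NAD+ (final), 20 nM enzyme, Tris-HCl pH 8 with Tween 20, after 15 min compound preincubation at room temperature. Fluorescence change, last versus first of five reads.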
# * = called active by the depositor; ? = inconclusive; nt = no result given; [ ] = another dose, or the depositor's remark. Rows were chosen to be rich in hits. Some 11% of all compounds tested hit in one or more screens of this group. Unless noted, the call rests on the fitted dose curve; in most records, active means well fitted inhibition curve with a large enough effect (not every such curve was filed as active); inconclusive means small, poorly fitted or top-dose-only effect, or another doubt; inactive means no such curve, though single readings can be large or run the other way. Unless noted, on the % scale 0 is the no-effect control and ±100 the full control effect.
SMILES,ALDH1A1 inh,PNC assembly inh,HPGD inh
CN(C(=O)CSc1nc2ccccc2n1CCc1ccccc1)C1CCS(=O)(=O)C1 (configuration not stated),22µM*,?,-14%
COc1ccc(NC(=O)Nc2cccs2)cc1OC,22µM*,10,-7%
Cc1ccc(NC(=O)/C(Cl)=C\c2ccccc2)cc1,4µM*,-30,-22%
COC(=O)C1CCN(c2nc3ccccc3nc2C(C#N)C(=O)NCCc2ccccc2)CC1 (configuration not stated),-4%,9,-5%
COC(=O)c1sc(NC(=O)c2ccc(Cn3cc(Cl)cn3)o2)c(C#N)c1C,3.5µM*,6,16µM*
COc1ccc(CNS(=O)(=O)c2cccc(S(=O)(=O)N3CCOCC3)c2)cc1,?,-24,-5%
Cn1c(CCC(=O)OCC(=O)NCc2ccc3c(c2)OCO3)nc(=O)c2ccccc21,7%,nt,nt
O=C(c1ccc2c(c1)OCCO2)N1CCN(c2ccc([N+](=O)[O-])cc2)CC1,14µM*,nt,nt
CC1=CC(C)(C)[N+](C)=CN1c1ccccc1,-4%,2,-2%
C=CCNC(=O)C(C(=O)OCC)C1CCCCC1 (configuration not stated),?,40,1%
Cc1nnc2sc(-c3csc4c3CCCC4)nn12,-10%,42,?
Clc1cccc(Cl)c1CO/N=C/c1c(-c2ccccc2)nc2n1CCS2,-7%,31,?
CC(=O)c1cnn(-c2ccccc2)c1C,-6%,nt,nt
O=c1[nH]c2ccccc2nc1-c1cccs1,-8%,9,nt
CN(C)CCCO[C@H]1C([C@H](O)CO)O[C@@H]2OC(C)(C)O[C@@H]21 (some centres not stated),4%,nt,-10%
CCc1ccc(OCC(=O)N(C)CCC#N)c(Br)c1,23%,-91*,-4%
CC(C)c1ccc(-c2nn(-c3ccccc3)cc2C2C(C#N)=C(N)OC3=C2C(=O)CC(C)(C)C3)cc1 (configuration not stated),-7%,-13,-14%
O=C1N=c2ccccc2=C1c1[nH]c(=S)[nH]c1O,11µM*,30,-26%
C#CCN(C(=O)Nc1ccccc1)c1ccccc1,7%,21,-15%
Nc1nc(Nc2ccccc2)nc2c1ncn2[C@@H]1O[C@H](CO)[C@H](O)[C@H]1O,-7%,nt,-12%
COc1cc(CNn2c(C)n[nH]c2=S)cc(Br)c1OCc1ccc(F)cc1,28µM*,72,16µM*
Cc1cccc(C)c1NC(=S)NCCSc1ccc(Cl)cc1,5%,nt,nt
CCOC(=O)N1CCN(C(=O)C(=O)NN)CC1,13µM*,nt,nt
O=C(COC(=O)Cn1cnc2ccccc2c1=O)Nc1cc(Cl)ccc1[N+](=O)[O-],?,1,-15%
COc1ccc(S(=O)(=O)N2CCOCC2)cc1NC(=O)c1cccc2c(=O)c(C)c(-c3ccccc3)oc12,-13%,221,nt
SMILES,ALDH1A1 inh,PNC assembly inh,HPGD inh
CN(C)C(=S)Nc1ccc2c(c1)OCO2,10µM*,nt,nt
O=C(COC(=O)COc1ccccc1)NCc1ccccc1,3%,nt,nt
COc1ccc(/C=C/C(=O)OCC(=O)Nc2ccc(Cl)c(S(=O)(=O)N(C)C)c2)cc1OC,?,-110*,?
Cc1ccc(/C(O)=C2\C(=O)C(=O)N(Cc3cccnc3)C2c2ccccc2[N+](=O)[O-])cc1 (configuration not stated),7.1µM*,-13,-7%
CC(C)c1ccc(CN(C(=O)/C=C/c2ccco2)C2CCS(=O)(=O)C2)cc1 (configuration not stated),18µM*,nt,nt
C[C@@]1(C(NC(=O)c2ccc(-c3ccccc3)cc2)c2ccc(Cl)cc2)C[C@H]1C1CCCCC1 (some centres not stated),2%,nt,-15%
Nc1nc(N)c(N=Nc2ccc(C(=O)O)c(O)c2)c(N)n1,-7%[13.5 µM],nt,?
COc1ccc(C(=S)N2CCCCC2)cc1Br,-4%,nt,nt
CC1CCN(C(=O)/C=C/c2ccc(C(C)(C)C)cc2)CC1,5%,27,16µM*
Cc1ccc(C(=O)c2cc([N+](=O)[O-])ccc2N2CCN(C)CC2)cc1,?,-6,-3%
CC(C)N1CCC(NC(=O)Nc2ccc3c(c2)OCO3)CC1,3%,nt,nt
Nc1c([N+](=O)[O-])c(=O)oc2ccccc12,6%,nt,nt
O=C(CCNS(=O)(=O)c1ccc2c(c1)CCC(=O)N2)NCc1ccc2c(c1)OCO2,9%,10,-6%
CC(=O)Nc1ccc(Oc2ccccc2)cc1,4%,nt,nt
O=C(Cn1nnc(-c2cccs2)n1)N1CCOCC1,16%,nt,nt
Cc1c(NC(=O)c2cc3c(s2)-c2ccccc2OC3)cccc1[N+](=O)[O-],14µM*,?,?
Cc1ccc(N2C(=O)Nc3ccccc3C2(O)C(=O)N2CCN(c3ccccn3)CC2)cc1C (configuration not stated),-9%,nt,nt
COc1ccc(C(=O)N(O)c2ccccc2)cc1,-7%,nt,?
CCCC/C=C/C(NC(=O)c1cccs1)c1ccccc1 (configuration not stated),?,nt,-16%
O=C(CCNc1cccc(Cl)c1)c1cccs1,1.3µM*,-5,-12%
CNC(=O)c1nnsc1S(=O)c1ccc(Cl)cc1 (configuration not stated),22µM*,nt,nt
COc1ccc(OC)c(-n2c(SCC(=O)Nc3cccc(S(N)(=O)=O)c3)nc3ccccc3c2=O)c1,-7%,nt,nt
Nc1ncnc2c1ncn2[C@H]1O[C@@H](CO)[C@@H](O)[C@H]1N,5%[13.5 µM],nt,-11%
CC(=O)N1CC(=O)N(Cc2ccccc2)/C(=C/c2ccccc2)C1=O,-7%,nt,nt
O=C(CSc1nnc(COc2ccccc2)n1Cc1ccco1)Nc1ccc2c(c1)OCCO2,?,-8,-1%
SMILES,ALDH1A1 inh,PNC assembly inh,HPGD inh
COc1ccc(NC(=O)c2cc(-c3ccccc3)nc3c2c(C)nn3-c2ccccc2)c(OC)c1,172%,-89*,?
CCOc1ccccc1-n1c(SCC(=O)NC)nnc1-c1ccco1,7%,?,-5%
CC(C)(C)c1cc[n+](-c2nc([O-])sc2C=O)cc1,6%,-113*,-4%
Cc1oc2ccc(NS(=O)(=O)c3ccccc3)cc2c1C(=O)Nc1ccccc1,?,-16,-22%
CCCc1cc(C(=O)N/N=C/c2ccc(CC)s2)c2ccccc2n1,-4%,59,-14%
COc1cnc(-c2ccccc2)[nH]c1=O,6%,nt,nt
CC(=O)NCc1c(I)c(NC(C)=O)c(I)c(C(=O)O)c1I,-8%,nt,-8%
Cn1cc(-c2nc3cnc(Oc4ccccc4)nc3n(C3CC3)c2=O)c2ccccc21,-1%,nt,nt
Cc1cc(C(=O)COC(=O)c2ccc3c(c2)OCO3)c(C)n1CC1CCCO1 (configuration not stated),8%,nt,nt
Cc1onc(-c2ccccc2)c1C(=O)NNC(=S)NC(=O)/C=C/c1cccs1,-5%,-30,-24%
Cc1cc(C)c(C)c(S(=O)(=O)Nc2ccccc2C(=O)NCCCN2CCOCC2)c1C,1%,nt,nt
O=C(NNC(=O)C(O)(c1ccccc1)c1ccccc1)C1CC1,4%,nt,nt
O=C(OCCN1CCOCC1)c1ccc2c(c1)OCCO2,5%,-12,-9%
Cc1ccc(S(=O)(=O)/N=C(\Nc2cc(C)on2)c2ccc(Cl)cc2)cc1,?,8,-4%
